Measured values reported in PubChem BioAssay (NCATS).
Values joined by “and” are separate entries in the source; they are usually repeats but may differ in a detail not shown here. Identical values can stand only once. Results filed as inconclusive are left out. Where a call stands in place of a potency, no number is given. Active and inactive are the calls of the source. The call rests on the fitted dose curve; in most records, active means well fitted curve in the direction sought with a large enough effect; inconclusive means small, poorly fitted or top-dose-only effect, or another doubt; inactive means no such curve, though single readings can be large; an effect the other way counts as inactive or inconclusive.

Assays:
[1] = Primary qHTS for inhibitors of nuclear receptor binding SET domain protein 2 (NSD2) in an isogenic RCH-ACV NSD2 p.E1099K mutant (9B) (AID 1645876); further: nearly all actives have a fitted effect of over 70% in size; further: potency means the concentration at half of the fitted maximal effect
[2] = Primary qHTS for inhibitors of nuclear receptor binding SET domain protein 2 (NSD2) in an RCH-ACV wild type WT cells (2C) (AID 1645877); further: nearly all actives have a fitted effect of over 70% in size; further: potency means the concentration at half of the fitted maximal effect
[3] = molecular target: Rap guanine nucleotide exchange factor 3 (Homo sapiens) (UniProt O95398); experiment: Confirmatory qHTS for antagonist of cAMP-regulated guanine nucleotide exchange factor 3 (EPAC1) (AID 1645880); further: nearly all actives have a fitted effect of over 55% in size
How it was run: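 Nucleotide exchange uses 100 nM EPAC1, 250 nM RAP1B-BODIPY-GDP and 50 uM GDP, with compounds in a concentration-titration series. After 5 min at room temperature, fluorescence (480 nm ex/540 nm em) is read every 5 min for 30 min. Data are normalized to control ATA and DMSO.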

[4] = molecular target: Rap guanine nucleotide exchange factor 3 (Homo sapiens) (UniProt O95398); experiment: Confirmatory qHTS for agonist of cAMP-regulated guanine nucleotide exchange factor 3 (EPAC1) (AID 1645881);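 further: EPAC1 catalysed release of BODIPY-GDP from Rap1B seen as fluorescence loss; nearly all actives have a fitted effect of over 75% in size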
[5] = molecular target: Rap guanine nucleotide exchange factor 4 (Homo sapiens) (UniProt Q8WZA2); experiment: Confirmatory qHTS for agonist of cAMP-regulated guanine nucleotide exchange factor 4 (EPAC2) (AID 1645884);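 further: nucleotide exchange releases bodipy-GDP from Rap1 and this lowers its fluorescence; nearly all actives have a fitted effect of over 65% in size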
[6] = molecular target: Rap guanine nucleotide exchange factor 4 (Homo sapiens) (UniProt Q8WZA2); experiment: Confirmatory qHTS for antagonist of cAMP-regulated guanine nucleotide exchange factor 4 (EPAC2) (AID 1645885); further: nearly all actives have a fitted effect of over 25% in size

Sequence of Rap guanine nucleotide exchange factor 3 (Homo sapiens) (O95398 whole entry, looked up): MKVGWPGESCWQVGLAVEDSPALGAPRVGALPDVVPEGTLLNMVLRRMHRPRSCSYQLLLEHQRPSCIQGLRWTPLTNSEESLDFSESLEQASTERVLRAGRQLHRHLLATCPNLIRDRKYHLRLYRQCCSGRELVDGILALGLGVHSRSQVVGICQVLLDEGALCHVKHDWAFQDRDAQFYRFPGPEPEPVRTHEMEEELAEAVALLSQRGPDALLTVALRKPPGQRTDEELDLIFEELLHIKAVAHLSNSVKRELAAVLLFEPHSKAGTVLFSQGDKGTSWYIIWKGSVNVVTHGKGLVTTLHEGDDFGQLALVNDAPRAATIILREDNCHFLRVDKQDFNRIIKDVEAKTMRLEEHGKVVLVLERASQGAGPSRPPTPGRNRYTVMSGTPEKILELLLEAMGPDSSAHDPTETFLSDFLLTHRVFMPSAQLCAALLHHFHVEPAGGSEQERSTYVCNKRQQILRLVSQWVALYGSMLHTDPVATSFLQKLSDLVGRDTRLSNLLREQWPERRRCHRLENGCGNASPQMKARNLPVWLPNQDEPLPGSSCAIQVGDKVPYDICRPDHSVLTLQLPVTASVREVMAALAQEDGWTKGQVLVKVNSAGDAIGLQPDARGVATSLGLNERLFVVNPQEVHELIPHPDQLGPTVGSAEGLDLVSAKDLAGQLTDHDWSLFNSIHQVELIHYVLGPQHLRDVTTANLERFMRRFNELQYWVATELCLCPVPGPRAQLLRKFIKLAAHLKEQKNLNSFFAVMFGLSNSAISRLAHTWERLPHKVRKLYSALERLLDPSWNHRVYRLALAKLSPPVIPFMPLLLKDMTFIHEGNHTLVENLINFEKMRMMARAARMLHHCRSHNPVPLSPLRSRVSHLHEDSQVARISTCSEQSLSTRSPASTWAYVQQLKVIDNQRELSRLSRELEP
Sequence of Rap guanine nucleotide exchange factor 4 (Homo sapiens) (Q8WZA2 whole entry, looked up): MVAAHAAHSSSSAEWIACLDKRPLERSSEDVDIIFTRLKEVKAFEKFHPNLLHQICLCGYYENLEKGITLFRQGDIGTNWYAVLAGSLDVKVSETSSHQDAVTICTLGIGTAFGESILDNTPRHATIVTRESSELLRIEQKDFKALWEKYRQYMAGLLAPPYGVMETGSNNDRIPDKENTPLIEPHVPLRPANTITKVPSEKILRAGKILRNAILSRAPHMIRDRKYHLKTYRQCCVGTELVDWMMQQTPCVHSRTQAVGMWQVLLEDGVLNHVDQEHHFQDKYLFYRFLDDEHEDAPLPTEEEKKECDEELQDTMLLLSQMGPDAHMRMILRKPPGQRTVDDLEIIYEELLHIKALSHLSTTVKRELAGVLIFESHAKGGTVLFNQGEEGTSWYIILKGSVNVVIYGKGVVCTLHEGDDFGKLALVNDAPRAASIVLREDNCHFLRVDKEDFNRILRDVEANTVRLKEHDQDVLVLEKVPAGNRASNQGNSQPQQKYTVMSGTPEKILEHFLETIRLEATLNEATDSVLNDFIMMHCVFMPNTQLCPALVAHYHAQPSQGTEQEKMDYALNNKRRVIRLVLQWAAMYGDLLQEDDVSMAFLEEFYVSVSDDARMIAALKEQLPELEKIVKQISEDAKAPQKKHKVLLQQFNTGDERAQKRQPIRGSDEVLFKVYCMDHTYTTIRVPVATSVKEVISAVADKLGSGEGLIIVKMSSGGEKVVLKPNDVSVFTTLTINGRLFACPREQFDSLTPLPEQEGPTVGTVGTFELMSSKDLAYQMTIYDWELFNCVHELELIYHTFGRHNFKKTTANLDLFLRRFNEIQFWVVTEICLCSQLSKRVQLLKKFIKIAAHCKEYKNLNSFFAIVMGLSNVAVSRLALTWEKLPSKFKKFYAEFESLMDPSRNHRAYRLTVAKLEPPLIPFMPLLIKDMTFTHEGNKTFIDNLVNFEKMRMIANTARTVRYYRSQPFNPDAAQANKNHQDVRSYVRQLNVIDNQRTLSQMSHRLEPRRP

CCC(=O)C(CC(C)N(C)C)(c1ccccc1)c1ccccc1 (configuration not stated)
Potency [1]: 34.7 µM (active) | Potency [2]: 30.9 µM (active)

CN(C)CCc1ccc(O)cc1
Potency [1]: inactive | Potency [2]: inactive

CN(C)CCN(C)CCc1ccc(Cl)c(Cl)c1
Potency [1]: inactive | Potency [2]: inactive

CC(=O)Nc1cc([As](=O)(O)O)ccc1O
Potency [1]: inactive | Potency [2]: inactive

c1ccc2c(c1)Nc1ccccc1S2
Potency [1]: inactive | Potency [2]: inactive

C#CCN(C)[C@H](C)Cc1ccccc1
Potency [1]: inactive | Potency [2]: inactive

COc1ccc(C(=O)c2c(C)n(CCN3CCOCC3)c3ccccc23)cc1
Potency [1]: 23.5 µM (active) | Potency [2]: 18.8 µM (active)

CCOC(=O)C1(c2ccccc2)CCN(CCC(C#N)(c2ccccc2)c2ccccc2)CC1
Potency [1]: 5.96 µM (active) | Potency [2]: 5.96 µM (active)

CC(C)NCC(O)c1ccccc1Cl (configuration not stated)
Potency [1]: inactive | Potency [2]: inactive

C[C@H]1O[C@@H](O[C@H]2[C@@H](O)C[C@H](O[C@H]3[C@@H](O)C[C@H](O[C@H]4CC[C@@]5(C)[C@H](CC[C@@H]6[C@@H]5CC[C@]5(C)[C@@H](C7=CC(=O)OC7)CC[C@]65O)C4)O[C@@H]3C)O[C@@H]2C)C[C@H](O)[C@@H]1O
Potency [1]: 16.8 nM (active) and 19.2 nM (active) | Potency [2]: 42.2 nM (active) and 85.8 nM (active) | Potency [3]: inactive | outcome [4]: inactive | outcome [5]: inactive

Cc1ccc2c(c1)C1CN(C)CCC1N2 (configuration not stated)
Potency [1]: inactive | Potency [2]: inactive

CC(=O)[C@H]1CC[C@H]2[C@@H]3CC[C@H]4C[C@H](O)CC[C@]4(C)[C@H]3C(=O)C[C@]12C
Potency [2]: inactive

CC(C)=CC1C(C(=O)OCc2cccc(Oc3ccccc3)c2)C1(C)C (configuration not stated)
Potency [1]: inactive | Potency [2]: inactive | Potency [3]: inactive | outcome [4]: inactive | outcome [5]: inactive | Potency [6]: inactive
